About 2,000 (36%) of roughly 5,500 compounds were called active. Roughly 18% stayed inconclusive and do not appear here. No stated cut-off is given here; in the data, active means normalized growth mostly below about 0.91 (no sharp cut-off); inconclusive means no clear call, values can overlap the other calls; inactive means mostly above about 0.92. The list shows a part of the results.
Test: chemical genetic growth profiling, strain panel (AID 1159580);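 further: tested at 20 µM; growth read once vehicle control cultures reached saturation at 30 °C; 1 = growth at the plate median or of vehicle wells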
Conditions: S. cerevisiae deletion strains, growth OD

Measured: normalized growth

OC[C@H]1OC([S-])[C@H](O)[C@@H](O)[C@@H]1O.[Au+] (some centres undefined)
inactive: locus YAL021C, strain ccr4, stronger effect = lower value 1.03 | locus YAL026C, strain drs2, stronger effect = lower value 1.03 | locus YAL030W, strain snc1, stronger effect = lower value 1.03 | locus YBL061C, strain skt5, stronger effect = lower value 1.02 | locus YBR009C, strain hhf1, stronger effect = lower value 1.02 | locus YBR023C, strain chs3, stronger effect = lower value 1.01 | locus YBR171W, strain sec66, stronger effect = lower value 1.01 | locus YBR231C, strain swc5, stronger effect = lower value 1.02 | locus YBR279W, strain paf1, stronger effect = lower value 1.01 | locus YCL011C, strain gbp2, stronger effect = lower value 1 | locus YCL016C, strain dcc1, stronger effect = lower value 1 | locus YCL069W, strain vba3, stronger effect = lower value 1.01 | locus YCR088W, strain abp1, stronger effect = lower value 1.01 | locus YDL005C, strain med2, stronger effect = lower value 1.02 | locus YDL040C, strain nat1, stronger effect = lower value 1.01 | locus YDR001C, strain nth1, stronger effect = lower value 1 | locus YDR069C, strain doa4, stronger effect = lower value 1.01 | locus YDR137W, strain rgp1, stronger effect = lower value 1.03 | locus YDR159W, strain sac3, stronger effect = lower value 1.06 | locus YDR195W, strain ref2 1.03 | locus YDR297W, strain sur2, stronger effect = lower value 1 | locus YDR334W, strain swr1, stronger effect = lower value 1.01 | locus YDR335W, strain msn5, stronger effect = lower value 1.02 | locus YDR392W, strain spt3, stronger effect = lower value 1.03 | locus YEL003W, strain gim4, stronger effect = lower value 1.01 | locus YEL037C, strain rad23, stronger effect = lower value 1.01 | locus YEL061C, strain CIN8 (second series), stronger effect = lower value 1.01 | locus YER015W, strain faa2, stronger effect = lower value 1.01 | locus YER016W, strain bim1, stronger effect = lower value 1.02 | locus YER111C, strain swi4, stronger effect = lower value 1.01 | locus YER155C, strain BEM2 (second series), stronger effect = lower value 1.05 | locus YFR010W, strain ubp6, stronger effect = lower value 1.02 | locus YGL167C, strain pmr1, stronger effect = lower value 1 | locus YGL173C, strain kem1, stronger effect = lower value 1.02 | locus YGL227W, strain vid30, stronger effect = lower value 1.01 | locus YGL240W, strain doc1, stronger effect = lower value 1.03 | locus YGL253W, strain hxk2, stronger effect = lower value 1.01 | locus YHR013C, strain ard1, stronger effect = lower value 1.02 | locus YHR027C, strain rpn1, stronger effect = lower value 0.992 | locus YHR030C, strain SLT2, stronger effect = lower value 1.05 | locus YHR079C, strain IRE1, stronger effect = lower value 1.1 | locus YHR142W, strain chs7, stronger effect = lower value 0.995 | locus YJL092W, strain hpr5, stronger effect = lower value 1.01 | locus YJL095W, strain BCK1 (second series), stronger effect = lower value 1.01 | locus YJL095W, strain BCK1, stronger effect = lower value 1.08 | locus YJL115W, strain asf1, stronger effect = lower value 1.01 | locus YJL129C, strain trk1, stronger effect = lower value 1.01 | locus YJL154C, strain vps35, stronger effect = lower value 1.01 | locus YJL164C, strain tpk1, stronger effect = lower value 1.01 | locus YJL166W, strain qcr8, stronger effect = lower value 1.02 | locus YJL187C, strain SWE1, stronger effect = lower value 1.02 | locus YJR066W, strain TOR1, stronger effect = lower value 0.998 | locus YKL160W, strain elf1, stronger effect = lower value 1 | locus YKR026C, strain gcn3, stronger effect = lower value 1.01 | locus YKR091W, strain srl3, stronger effect = lower value 1.01 | locus YLL001W, strain dnm1, stronger effect = lower value 1.01 | locus YLL026W, stronger effect = lower value 1.01 | locus YLL041C, strain sdh2, stronger effect = lower value 0.999 | locus YLR027C, strain aat2, stronger effect = lower value 1.02 | locus YLR221C, strain rsa3, stronger effect = lower value 1.01 | locus YLR258W, strain gsy2, stronger effect = lower value 1.01 | locus YLR262C, strain YPT6 (second series), stronger effect = lower value 1 | locus YLR320W, strain mms22, stronger effect = lower value 1.02 | locus YLR342W, strain FKS1, stronger effect = lower value 1.01 | locus YLR357W, strain rsc2, stronger effect = lower value 1.01 | locus YLR370C, strain arc18, stronger effect = lower value 1.01 | locus YLR384C, strain iki3, stronger effect = lower value 0.987 | locus YML120C, strain ndi1, stronger effect = lower value 1.02 | locus YMR058W, strain fet3, stronger effect = lower value 1.01 | locus YMR125W, strain sto1, stronger effect = lower value 1.02 | locus YMR129W, stronger effect = lower value 1.01 | locus YMR205C, strain PFK2, stronger effect = lower value 1.03 | locus YMR231W, strain pep5, stronger effect = lower value 1.01 | locus YNL071W, strain lat1, stronger effect = lower value 1 | locus YNL183C, strain NPR1, stronger effect = lower value 1.02 | locus YNL209W, strain ssb2, stronger effect = lower value 1 | locus YNL248C, strain rpa49, stronger effect = lower value 1.01 | locus YNL322C, strain KRE1 (second series), stronger effect = lower value 1.01 | locus YNR049C, strain mso1, stronger effect = lower value 0.997 | locus YOR001W, strain rrp6, stronger effect = lower value 1.02 | locus YOR070C, strain gyp1, stronger effect = lower value 1 | locus YOR080W, strain dia2, stronger effect = lower value 1.01 | locus YOR083W, strain WHI5, stronger effect = lower value 0.996 | locus YOR106W, strain vam3, stronger effect = lower value 1.03 | locus YOR231W, strain MKK1, stronger effect = lower value 1.09 | locus YOR265W, strain rbl2, stronger effect = lower value 1.01 | locus YOR290C, strain snf2, stronger effect = lower value 1.01 | locus YPL051W, strain arl3, stronger effect = lower value 0.994 | locus YPL078C, strain atp4, stronger effect = lower value 1.03 | locus YPL106C, strain sse1, stronger effect = lower value 1.01 | locus YPL240C, strain hsp82, stronger effect = lower value 1.01 | locus YPL256C, strain CLN2, stronger effect = lower value 1.16
active: locus YLR113W, strain HOG1, stronger effect = lower value 1.17 [resistant] | locus YOR270C, strain vph1, stronger effect = lower value 1.27 [resistant]

From PubChem BioAssay AID1159580 (chemical genetic matrix, 2015)
